# From PubChem BioAssay
# PostGolgi yeast = growth inhibition of a yeast mutant, post-Golgi transport screen. AID 739. actives 0.9% (n = 98,000). inhibition, % at 10 µM. post-Golgi transport phenotypic cell assay;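 further: yeast cells grown in 1536-well plates; yeast grown about 18 h at 30C before absorbance read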
# D1 allo mod = allosteric modulators of human D1 dopamine receptor. HEK293 D1, CRE-luciferase, dopamine EC30 potentiation; actives deviate in either direction. B-score at 10 µM. P21728. actives 5.9% (n = 58,000);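 active means luminescence count or its row- and column-corrected plate score outside the 99.7% band of the plate's sample wells, on either side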
# PLAP act = human PLAP activation | P05187 | purified PLAP enzyme, luminescent substrate read-out; active compounds read high | activation fold at 20 µM | actives 1.2% (n = 96,000) | AID 696; in the data active means activation fold above about 2
# PostGolgi ctrl = growth of the yeast control strain, post-Golgi counter-screen | efflux-deficient yeast background strain, growth absorbance A615, 16 h | AID 738 | actives 5% (n = 98,000) | inhibition, % at 10 µM
# Cav3 T inh = human Cav3.2 channel inhibition, primary screen | O95180 | Cav3.2-expressing cells, Fluo-4 calcium fluorescence FDSS; active compounds read low | B-score at 10 µM | actives 4% (n = 100,000) | AID 449739;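 active means single-dose well whose peak fluorescence ratio is a statistical outlier from its plate by either plate-standardised score or position-corrected B-score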
# DAT uptake mod = modulates human dopamine transporter uptake under cocaine | AID 449768 | actives 1.3% (n = 110,000) | Q01959 | B-score at 10 µM | LLC-PK1 hDAT cells, [14C]-dopamine uptake with cocaine IC80; actives deviate in either direction;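 active means Z score or B-score, a plate-position-corrected score, falls beyond the plate's 99.7% confidence bounds, in either direction; inactive means both scores lie inside the 99.7% bounds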;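 further: scored against the spread of the other compound wells on the same plate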
# * = called active by the depositor; / = not tested or not shown. An excerpt weighted towards active compounds, which were near 12% of everything screened. Unless noted, no stated cut-off is given here; in the data, active means inhibition above about 30%; inactive means the rest.
SMILES,PostGolgi yeast,D1 allo mod,PLAP act,PostGolgi ctrl,Cav3 T inh,DAT uptake mod
C#CCSc1nnc(-c2ccc(OC)cc2)o1,23,/,0.9,16,0.14,0.55
Cc1csc(NC(=O)CSc2nnc(Cn3c(=O)sc4ccccc43)n2-c2ccccc2)n1,10,3.2,1.6,-3,0.57,0.76
c1ccc(-c2ccc(OCCCn3cncn3)cc2)cc1,97*,/,1,89*,-0.88,-0.18
c1cn2cc(-c3ccc4c(c3)OCO4)nc2s1,-3,-3.6,1.1,-7,0.31,-0.063
Cn1cc(SCC(=O)Nc2nc3ccccc3s2)c2ccccc21,0,/,0.9,64*,0.14,-0.8
O=C(COC(=O)c1c[nH]c(=O)[nH]c1=O)NCc1ccccc1,-9,/,0.8,10,-2.3,0.84
O=C1c2ccccc2C(=O)N1CCCCN(C(=O)c1cccc([N+](=O)[O-])c1)c1ccc(Cl)cc1,5,/,1.1,18,0.47,0.5
O=C(Nc1nc(-c2ccccc2)cs1)C1c2ccccc2Oc2ccccc21,12,/,1,-3,-5.2*,-1.7
COC(=O)c1ccc(N=C2S/C(=C\c3cc(C)n(-c4cccnc4)c3C)C(=O)N2C)cc1,2,/,1,32*,0.38,-0.0037
CC(C)(C)c1ccc(C(=O)OCCNC(=O)c2c(Cl)nc3ccccn23)cc1,-2,/,1.6,37*,-1.9,0.18
COc1ccc(-c2nc3c(c(=O)[nH]c(=O)n3Cc3ccccc3)n2C)cc1,5,/,1.3,2,0.42,-0.59
Cn1c(=O)[nH]c(=O)c2[nH]c(CN3CCN(Cc4ccccc4)CC3)nc21,/,-4.3*,/,/,-0.017,-0.76
Cc1nc(NC(=O)c2ccccc2)sc1-c1csc(NCc2ccccc2)n1,67*,/,1.4,15,-0.65,0.87
O=S(=O)(NCCCCCNS(=O)(=O)c1ccc(F)cc1)c1ccc(F)cc1,-3,-0.75,1.1,7,-5.8*,0.24
COc1ccc(O)c(-c2[nH]ncc2C(=O)c2ccccc2)c1,7,-0.041,/,-7,0.83,-0.27
O=C1c2cccc3c(N4CCCCC4)ccc(c23)C(=O)N1c1ccccn1,-2,-0.57,0.9,18,-6.9*,-0.16
O=C(NCc1ccccc1)c1onc(CSc2ccc(Cl)cc2)c1C(=O)NCc1ccccc1,/,/,/,/,-2.1,0.87
O=C(NNC1=C(C(=O)C(F)(F)F)CCC1)c1ccc(Br)cc1,2,/,1.7,-1,-5.1*,-0.78
N#Cc1c(-c2ccccc2)nc(-c2ccccc2)nc1N1CCOCC1,-3,/,1.1,20,-0.0026,0.35
CCOC(=O)c1c(C)[nH]c(C(=O)COC(=O)c2ccc(F)c(S(=O)(=O)N3CCOCC3)c2)c1C,-3,0.44,1,-2,0.011,1.9
O=C(Cn1nnc(-c2ccc(CN3CCOCC3)cc2)n1)Nc1nc(-c2ccccc2)cs1,-4,0.44,1.1,7,0.079,-9.6*
Cc1nn(-c2ccccc2)c(N2CCCC2)c1/C=N/n1cnc2scc(-c3ccccc3)c2c1=O,5,-0.11,1.1,12,-5.6*,2.3
CCn1c2ccccc2c2cc(/C(C)=N/O)ccc21,4,/,0.8,65*,/,/
Nc1nc2n(n1)C1(CCCCC1)C1=C(CCCC1)N2,15,-0.037,2.1*,-1,1,0.3
COC(=O)Cc1cc(=O)[nH]c(/N=C(/NC(=O)c2ccccc2)Nc2ccccc2C)n1,/,1.8,/,/,/,/
SMILES,PostGolgi yeast,D1 allo mod,PLAP act,PostGolgi ctrl,Cav3 T inh,DAT uptake mod
Cc1cccc(C)c1NC(=O)C(NC=O)c1ccccc1Cl (stereo not drawn),7,/,1.1,31*,-0.13,-0.97
CCCCNC(=O)C1CCCN1C(=O)Nc1ccccc1 (stereo not drawn),/,/,/,/,-0.34,0.72
Cc1ccc(-c2cc(C(=O)NN=C3CCCC3)c3ccccc3n2)cc1,-10,/,1.1,3,-0.18,-1
COc1ccc(CN(C(=O)Cc2cccs2)C(C(=O)NC2CCCC2)c2ccncc2)cc1 (stereo not drawn),38*,/,1.5,2,-3.3,-0.047
CCOc1cc2[nH]c(=O)n(Cc3ccc(C(=O)NCCOC)cc3)c(=O)c2cc1OCC,-6,0.51,/,-1,/,/
Cc1nnc(NC(=O)CCC(=O)NCc2ccco2)s1,-8,0.061,1,10,0.021,0.5
O=C(Nc1ncc(Cc2cccc(Cl)c2Cl)s1)c1ccc([N+](=O)[O-])cc1,2,/,1.3,17,-0.95,0.71
COc1ccnc(Oc2ccc(C)cc2C)c1C#N,-1,/,0.9,13,0.38,-0.31
O=C(CSc1nc(Nc2ccccc2)nc(N2CCOCC2)n1)Nc1ccc([N+](=O)[O-])cc1,44*,/,1.5,17,-3.6,0.98
O=C1CCC([N+](=O)[O-])C(c2ccc(Cl)cc2)N1 (stereo not drawn),-4,/,1.3,-5,1.2,-0.23
C=C(C)COc1ccc2c(C)c(CC(=O)OC)c(=O)oc2c1C,104*,0.3,0.9,109*,-3.1,-0.86
Cc1ccc(Cn2ccc(NC(=O)c3c(-c4ccccc4Cl)noc3C)n2)cc1,0,0.65,1,10,-5.5*,3
O=C(CNC(=O)c1ccccc1F)OC(C(=O)Nc1cc(C(F)(F)F)ccc1Cl)c1ccccc1 (stereo not drawn),14,/,1,11,-5.4*,0.085
C[C@@]12CCC=C[C@H]1[C@H](c1ccc(C(F)(F)F)cc1)N(Cc1ccccc1)C2=O,/,/,/,/,-1.2,0.49
Cc1cc(C(=O)CSc2n[nH]c(-c3ccccc3F)n2)c(C)n1Cc1cccs1,1,/,1.5,33*,-3.5,1.8
CCCCN(C(=O)Cn1nnc2ccccc21)C(C(=O)NCCOC)c1cccs1 (stereo not drawn),/,/,/,/,0.55,0.017
CCOC(=O)c1c(CN(CC)CC)oc2ccc(OC)cc12,/,/,/,/,0.22,-0.86
COCCNC(=O)C1CC(c2cccc([N+](=O)[O-])c2)=NO1 (stereo not drawn),-3,/,1,18,0.11,/
Cc1ccc(-n2c(C)cc(C(=S)N3CCOCC3)c2C)cc1C,7,/,1.3,0,-3.4,-0.14
CCCC1CCc2c(sc(N)c2C(N)=O)C1 (stereo not drawn),31*,/,1.5,8,0.07,-0.092
COc1cccc(SCc2noc(C(=O)NCCC(C)C)c2C(=O)NCCC(C)C)c1,/,/,/,/,-1.1,0.39
COCCNC(=O)C(c1ccc(F)cc1)N(CC1CCCO1)C(=O)CCC(=O)Nc1ccccn1 (stereo not drawn),31*,0.46,1.2,1,0.51,-1.1
COCCNC(=O)CN1CCC(NC(=O)C(C)(C)C)CC1,37*,/,1,13,-0.0024,1.1
Cc1cccc(CSc2nc3sc(C)c(C)c3c(=O)n2Cc2ccco2)c1,-5,/,1.1,4,-4.2*,1.3
O=C(Cc1cn2ccsc2n1)Nc1nc2c(s1)CCCC2,7,0.039,2*,11,-0.62,1.8
CCOC(=O)c1cnc(SCc2nc(N)nc(Nc3ccc(C)cc3)n2)nc1N,-1,2.3,0.8,16,-4.2,0.041
O=c1c(-c2nnc(SCc3ccc(Cl)cc3Cl)o2)cccn1Cc1ccccc1,-1,/,1,66*,-2.2,1.1
